Source: PubChem BioAssay
Most compounds without a hit are left out; they make up all but 4.2% or so of the library.
V-ATPase pHluor: regulators of yeast V-ATPase proton pumping, primary screen, pHLuorin cytosolic pH fluorescence. S. cerevisiae. response, % at 10 µM. hit rate 0.37% among 350,000. AID 504577, 2011; in the data active = response mostly above about 7.3%, no sharp cut-off; inactive = mostly below about 5.4%; also: actives read high
NLRP3 yeast inh: NALP3 inflammasome inhibitors in reconstituted yeast, primary screen, luminescence, uHTS; Yeast reconstituted NLRP3/ASC/caspase-1, beta-gal luminescence, 24 h; inhibition, % at 10 µM; hit rate 0.39% among 330,000; AID 2825, 2010;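 active = inhibition of 50% or more; inactive = inhibition below 50%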;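 also: plate controls were induced DMSO wells for no effect and uninduced yeast grown without galactose for full effect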
tim23-1 inh: growth inhibitors of tim23-1 mutant yeast, primary screen, luminescence, uHTS; hit rate 1.3% among 330,000; inhibition, % at 20 µM; AID 463212, 2010; S. cerevisiae tim23-1 growth, BacTiter-Glo luminescence, 24 h;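 active = growth inhibition of the mutant yeast at or above 50%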;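 also: temperature-sensitive mutant grown at 25 °C; plate controls were DMSO-treated mutant yeast for no effect and medium wells lacking yeast for full effect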
tim10-1 inh: growth inhibitors of tim10-1 mutant yeast, primary screen, luminescence, uHTS; S. cerevisiae tim10-1 ts strain growth, BacTiter-Glo, 24 h; inhibition, % at 20 µM; hit rate 2.2% among 330,000; AID 463190, 2010;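 active = inhibition of at least 40%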;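 also: mutant grown at 25 °C; 0% = DMSO wells with yeast and 100% = wells holding no yeast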
TIM10 inh: growth inhibitors of isogenic TIM10 control yeast, primary screen, counter-screen for tim10-1 yeast inhibitor project, luminescence, uHTS. S. cerevisiae TIM10 strain growth, BacTiter-Glo luminescence, 24 h. inhibition, % at 10 µM. AID 463195, 2010. hit rate 1.4% among 330,000;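 active = inhibition of 40% or more at the single tested concentration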;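 also: wild-type TIM10 isogenic control strain grown at permissive 25 °C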
NALP1 yeast inh: NALP1 inflammasome inhibitors in reconstituted yeast, colorimetric, S. cerevisiae, triplicate retest; S. cerevisiae NALP1/ASC/caspase-1 growth, X-gal OD620, 72 h; inhibition, % at 10 µM; hit rate 0.61% among 280,000; AID 2071, 2009; in the data active = inhibition mostly above about 24%, no sharp cut-off; inactive = mostly below about 32%
tim10-1 confirm: growth inhibitors of tim10-1 mutant yeast, confirmation, single concentration, luminescence, S. cerevisiae. AID 463213, 2010. hit rate 56% among 7,400. inhibition, % at 20 µM. S. cerevisiae tim10-1 ts strain growth, BacTiter-Glo, 24 h. shares compounds with tim10-1 inh;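 active = inhibition of yeast growth at or above a set limit in either of two repeat tests at 20 µM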;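 also: tim10-1 mutant grown at permissive 25 °C to find synthetic lethal compounds; 0% = DMSO yeast wells and 100% = medium wells without yeast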
Starred values were filed as active, the others as inactive; nt = not tested or not shown.

SMILES	V-ATPase pHluor	NLRP3 yeast inh	tim23-1 inh	tim10-1 inh	TIM10 inh	NALP1 yeast inh	tim10-1 confirm
CCn1c(-c2csc3c2CCCC3)n[nH]c1=S	3.5	28.8	34.7	29.4	34.1	24.0	nt
N#CC(C#N)=Cc1cc2ccccc2nc1N1CCOCC1	-0.7	-5.8	49.4	44.5*	25.6	30.3	21.1
CCC(C)NC(=O)c1cc2c(=O)n3ccccc3nc2s1 (centres undefined)	2.2	4.1	26.1	20.8	-3.5	-15.8	nt
CCOCCCNC(=O)c1ccc(OC(C)=O)cc1	-0.7	-1.3	3.5	3.7	9.3	13.7	nt
Cc1ccc(NC(=O)C/C(N)=N/OC(=O)Nc2ccc(C)c(Cl)c2)cc1	0.4	1.6	14.0	27.5	37.7	nt	nt
CCOC(=O)C1(CCc2ccccc2)CCN(C(=O)CCc2cnn(C)c2)CC1	-0.4	0.3	27.0	41.8*	15.4	7.8	29.8*
COc1ccc(Cn2c(=S)[nH]c3ccsc3c2=O)cc1	-1.1	-7.0	20.9	51.4*	28.2	23.3	19.1
Cc1cc(OCC(=O)OCC(=O)NCCN2C(=O)CSC2=O)ccc1Cl	-1.5	2.9	-4.1	-6.5	-4.4	nt	nt
C/C(CC(=O)Nc1cccc(Cl)c1Cl)=N\NC(=O)c1ccccc1N	-3.5	1.0	16.7	40.6*	25.4	-24.0	29.4
CN(C)CCN(C(=O)/C=C/c1cccs1)c1nc2ccc(F)cc2s1	-0.5	33.6	29.6	44.4*	28.6	53.9*	35.4*
CC1=NN(c2ccc(Cl)cc2)C(=O)C1	3.0	15.6	38.5	46.8*	19.0	6.4	24.5
CC1=C/C(=C(/c2cc(C)c(O)c(Br)c2)c2ccccc2S(=O)(=O)O)C=C(Br)C1=O	-2.9	23.3	49.7	54.2*	37.5	-5.3	43.8*
O=[N+]([O-])c1cc(/C=N/NC(=S)Nc2ccccc2Cl)ccc1Cl	4.9	15.2	19.5	46.4*	36.2	-10.1	14.4
CC1(C(=O)NNC(=O)c2cccc([N+](=O)[O-])c2)CC1(Br)Br (centres undefined)	-0.5	-1.8	1.5	-11.1	-1.1	15.4	nt
Cc1c2cnn(CC(=O)NCCCN3CC(C)CC(C)C3)c(=O)c2c(C)n1Cc1ccccc1Cl (centres undefined)	-3.8	-6.3	-2.7	-1.1	-5.2	16.8	nt
Cc1c(C(=O)N2CCc3ccccc3C2)oc2ccc(S(=O)(=O)N3CCCCCC3)cc12	0.4	7.3	35.9	43.3*	21.1	40.4	21.6
Cc1nc(N2CCC(C)CC2)c2c(C)c(C(=O)Nc3ccc4c(c3)OCCO4)sc2n1	0.5	11.6	40.1	41.5*	16.6	24.8	12.3
Cc1ccc(NC(=O)C2CCN(C(=O)c3ccco3)CC2)cc1C	2.0	14.7	5.9	-8.0	10.2	0.6	nt
COC(=O)N/N=C/c1cccs1	-0.2	11.1	4.1	-5.3	-0.1	6.1	nt
O=C(OC1CCCCC1=O)c1cc(Cl)ccc1[N+](=O)[O-] (centres undefined)	0.1	12.4	44.1	45.0*	19.0	10.0	39.3*
O=C(NC(NNc1ccc([N+](=O)[O-])cc1)(C(F)(F)F)C(F)(F)F)c1ccccc1Cl	1.3	16.8	49.3	47.5*	32.6	18.1	25.2
CCOC(=O)C1(CCc2ccccc2)CCN(C(=O)CCc2cnccn2)CC1	2.0	23.0	9.9	14.2	22.6	14.5	nt
OCCN1CCN(Cc2cc(Cl)c3cccnc3c2O)CC1	-1.0	25.6	-4.2	33.2	15.7	6.8	nt
COc1ccc(-n2c(C)cc(C(=O)CSc3nnc(-c4ccoc4C)n3C)c2C)cc1	-0.8	0.9	24.8	40.2*	4.0	-2.4	19.2
Cc1cc(-c2ccc(C)c(S(=O)(=O)NCc3ccc(Br)cc3)c2)on1	-2.3	19.0	46.3	43.2*	0.1	1.7	-6.6
SMILES	V-ATPase pHluor	NLRP3 yeast inh	tim23-1 inh	tim10-1 inh	TIM10 inh	NALP1 yeast inh	tim10-1 confirm
O=C(NC1CCSc2ccccc21)c1ccc(F)c(S(=O)(=O)N2CCOCC2)c1 (centres undefined)	-5.5	3.2	13.6	26.2	5.5	14.1	nt
c1ccc(-c2nc(N3CCCCCC3)c3ccccc3n2)nc1	-2.4	32.6	-22.3	0.5	24.3	9.2	nt
Nc1nc(NCc2ccco2)nc(N2CCCC2)c1[N+](=O)[O-]	2.3	9.0	11.5	23.1	17.5	25.2	nt
Cc1ccc(NC(=O)c2ccc(C(=O)c3ccccc3)cc2)nc1	-6.8	38.5	9.5	3.4	-15.6	nt	nt
COc1ccccc1N(Cc1cc(=O)[nH]c2ccccc12)C(=O)c1ccc([N+](=O)[O-])cc1	-4.5	0.1	8.8	11.3	9.3	-7.0	nt
O=C(NC1CCN(S(=O)(=O)c2ccccc2)CC1)c1ccc(F)cc1	4.0	10.3	-5.7	-1.4	-7.9	-1.6	nt
COc1ccccc1N1CCN(C(=O)C2c3ccccc3Oc3ccccc32)CC1	-1.7	1.3	32.7	45.2*	23.9	20.4	20.4
C=CCn1c(SCc2ccccc2C#N)nnc1-c1cc(Br)ccc1O	-2.1	2.3	44.4	43.7*	4.7	-28.0	23.4
O=C(COC(=O)c1ccc(S(=O)(=O)N2CCCCC2)cc1)Nc1ccccc1Cl	5.1	22.8	1.5	1.1	-5.2	nt	nt
Cc1cc(Cl)ccc1NC(=S)NCCC(c1ccccc1)c1ccccc1	2.7	3.5	12.5	40.5*	30.5	nt	14.9
COc1ccc(CCNC(=O)c2c(C)nn(-c3ccccc3)c2Cl)cc1OC	-2.9	15.5	37.4	31.8	15.2	4.3	nt
O=[N+]([O-])c1cc(CN2CCCC2)c2cccnc2c1O	-6.1	nt	nt	nt	nt	12.9	nt
CC1(C)Oc2ccc(C(=O)N/N=C/c3ccc(O)cc3)cc2NC1=O	0.6	13.6	11.6	3.1	10.7	7.0	nt
CC[C@@H]1CC=C[C@H]2[C@H]1C(=O)N(Cc1ccccc1)[C@H]2c1ccoc1	-2.6	8.0	-14.0	77.2*	-4.2	nt	73.4*
COCC(C)NS(=O)(=O)c1ccc(C(=O)NCCCn2ccc3ccccc32)cc1 (centres undefined)	-4.8	10.9	-2.9	0.9	-31.7	1.3	nt
COc1ccc(Nc2ncnc3scc(-c4ccc(OC)cc4)c23)cc1	1.9	11.2	39.9	48.6*	39.1	20.0	35.9*
COc1cc(C(=O)NCC2CCCO2)ccc1OCc1ccc(Cl)cc1Cl (centres undefined)	6.0	28.9	33.2	43.0*	17.6	nt	29.6*
COC(=O)c1ccccc1NC(=O)CC#N	-0.9	14.1	-5.5	11.7	8.7	20.2	nt
COc1cccc(N2CCN(C(=O)c3cc(-c4ccc(F)cc4)[nH]c3C)CC2)c1	0.9	-5.1	39.2	50.0*	21.0	25.6	26.8
N#CC1(c2ccccc2)CCCN1C(=O)c1ccccc1Cl (centres undefined)	-1.1	7.1	15.6	25.3	7.8	2.2	nt
Cc1ccc(C(=O)COC(=O)CN2C(=O)C3C4CC(C(Br)C4Br)C3C2=O)cc1 (centres undefined)	3.1	1.1	0.2	-13.8	-10.6	8.7	nt
